Inconclusive results are not listed. Activity calls are given as the source filed them. Calls come from the whole dose curve; as a rule, active = well fitted cell-killing curve with a large enough effect; inconclusive = small, poorly fitted or top-dose-only effect, or effect the other way; inactive = no such curve, though single readings can be large or run the other way.
Assay: Quantitative High-Throughput drug screen in 47 multiple myeloma cell lines against the NCATS MIPE library collection: KMS28BM_JCRB cell viability assay (AID 1919874); note: nearly all actives have a fitted effect of over 35% in size
Settings: CellTiter-Glo ATP, 48 h; series mostly up to 45.8 µM; viability, % of control: at the top concentration
Method in brief: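 Inhibition of viability over 48 h was scored by ATP content (CellTiter-Glo) in 500-cell wells. Zero and full viability were defined by media-only and DMSO-only wells.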
Potency is the fitted concentration of half-maximal effect.

| SMILES | Potency | viability, % of control |
| --- | --- | --- |
| CC1=C(C(=O)Nc2cc3cn[nH]c3cc2F)C(c2ccc(Cl)cc2F)N=C(c2ccnc(Cl)c2)N1 (stereo not drawn) | 23.5 µM (active) |  |
| Cc1[nH]c(C=C2C(=O)Nc3ccccc32)c(C)c1CCC(=O)O | 14.8 µM (active) |  |
| COc1cc(N2CCC(C(N)=O)CC2)ccc1Nc1nc(N)c(Cl)c(Nc2ccccc2S(=O)(=O)C(C)C)n1 | 0.833 µM (active) |  |
| Nc1nc2c(c(=O)[nH]1)N(C=O)[C@H](CNc1ccc(C(=O)N[C@@H](CCC(=O)O)C(=O)O)cc1)CN2 |  | 112% (inactive) |
| C[C@H](NC(=O)Cc1cc(F)cc(F)c1)C(=O)N[C@H](C(=O)OC(C)(C)C)c1ccccc1 |  | 119% (inactive) |
| C[C@H]1[C@@H](OC(=O)CCC(=O)O)O[C@@H]2O[C@@]3(C)CC[C@@H]4[C@H](C)CC[C@@H]1[C@@]24OO3 | 14.8 µM (active) |  |
| c1ccc(CNc2nc(NCc3ccccc3)c3ccccc3n2)cc1 | 11.8 µM (active) |  |
| C#C[C@]1(O)CC[C@@H]2[C@@H]3CCc4cc(O)ccc4[C@H]3CC[C@@]21C | 4.69 µM (active) |  |
| CC(=O)SCC(Cc1ccccc1)C(=O)NCC(=O)OCc1ccccc1 (stereo not drawn) | 11.8 µM (active) |  |
| CN1C(C(=O)Nc2ccccn2)=C(O)c2sc(Cl)cc2S1(=O)=O |  | 116% (inactive) |
| COc1cc(OC)c(NC(=O)Nc2cc(C)on2)cc1Cl |  | 91.9% (inactive) |
| COc1cc([C@@H]2c3cc4c(cc3[C@@H](O[C@@H]3O[C@@H]5CO[C@@H](c6cccs6)O[C@@H]5[C@H](O)[C@@H]3O)[C@H]3COC(=O)[C@H]23)OCO4)cc(OC)c1O | 1.32 µM (active) |  |
| CC(C)(N)c1ccc(-c2nc3ccccc3nc2-c2ccccc2)cc1 | 26.4 µM (active) |  |
| COc1cc2c(cc1OC)[C@@H]1C(=O)c3ccc4c(c3O[C@@H]1CO2)C=CC(C)(C)O4 | 5.9 µM (active) |  |
| CC1(C)[C@H](O[C@H]2O[C@H](C(=O)O)[C@@H](O)[C@H](O)[C@H]2O[C@@H]2O[C@H](C(=O)O)[C@@H](O)[C@H](O)[C@H]2O)CC[C@@]2(C)[C@H]1CC[C@]1(C)[C@H]2C(=O)C=C2[C@H]3C[C@@](C)(C(=O)O)CC[C@]3(C)CC[C@]21C |  | 125% (inactive) |
| CCn1c(=O)c2c(nc(C=Cc3ccc(OC)c(OC)c3)n2C)n(CC)c1=O |  | 125% (inactive) |
| O=C(Nc1ccc(Oc2ccnc3[nH]ccc23)c(F)c1)c1cccn(-c2ccc(F)cc2)c1=O |  | 103% (inactive) |
| O=C(c1ccc(F)cc1)N1CCC[C@H](c2nc(-c3ccc(F)cc3)no2)C1 |  | 111% (inactive) |
| CO[C@@H]1[C@@H](O)[C@H](O)[C@@H](n2c3c(Cl)cccc3c3c4c(c5c6cccc(Cl)c6[nH]c5c32)C(=O)NC4=O)O[C@@H]1CO | 0.935 µM (active) |  |
| COc1cc(C(=O)NC2CCN(C)CC2)ccc1Nc1ncc2c(n1)N(C1CCCC1)CCC(=O)N2C(C)C | 14.8 µM (active) |  |
| N[C@H]1CN(c2c(F)cc3c(=O)c(C(=O)O)cn(C4C[C@@H]4F)c3c2Cl)CC12CC2 (stereo partly drawn) |  | 101% (inactive) |
| O=S(=O)(O)CCSSCCS(=O)(=O)O |  | 114% (inactive) |
| O=c1ccn([C@@H]2O[C@H](CO)[C@H](O)[C@@H]2F)c(=O)[nH]1 |  | 111% (inactive) |
| CNC(=O)Nc1ccc(-c2nc(N3CC4CCC(C3)O4)c3cnn(C4CCC5(CC4)OCCO5)c3n2)cc1 | 0.0074 µM (active) |  |
| CC(C)c1cnn2c(NCc3ccccc3)cc(NCCCCCCN)nc12 | 20.9 µM (active) |  |
| C[C@@H]1[C@H](C)CC[C@]2(C(=O)O)CC[C@]3(C)C(=CC[C@@H]4[C@@]5(C)C[C@@H](O)[C@H](O)[C@@](C)(CO)[C@H]5CC[C@]43C)[C@@H]12 |  | 116% (inactive) |
| Cc1cnc(NC(=O)Nc2cc(Br)c(C)cc2OC[C@@H]2CNCCO2)cn1 | 14.8 µM (active) |  |
| C#C[C@]1(O)CC[C@@H]2[C@@H]3CCC4=CC(=O)CC[C@@H]4[C@H]3CC[C@@]21CC |  | 112% (inactive) |
